The values that follow come from PubChem BioAssay (NCI).

Molecules are shown by their SMILES. Compounds without any hit were thinned out: in the full panel of roughly 83,000, 20% have a hit.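 In brief: 96-well plates, 48 h treatment, single concentration, percent growth endpoint.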 Values without a mark were called inactive. Active and inactive are the calls of the source. The calls were made as follows: active = growth percent below 10; inactive = the rest.

Some test systems named below: SR leukemia; RPMI-8226 leukemia; OVCAR-8 ovarian; OVCAR-5 ovarian; OVCAR-4 ovarian; SK-OV-3 ovarian; IGROV1 ovarian; OVCAR-3 ovarian; HS 578T breast; NCI/ADR-RES ovarian; T-47D breast; BT-549 breast; MDA-MB-435 melanoma; SW-620 colon; MCF7 breast; HCT-116 colon; HCC-2998 colon; KM12 colon.
Common to all, as to experiment: NCI-60 one-dose screen, 48 h (100 = growth as untreated, 0 = no growth, -100 = all killed)
Holding throughout (conditions): 10 µM unless noted

With `CCOC(=O)C1=C(C(=O)OCC)N(c2cc(OC)c(OC)c(OC)c2)C(N)=C(C#N)C1c1cc(=O)[nH]c2ccccc12` (centres undefined), the growth in the assay on SR leukemia is 93.5%; in the assay with RPMI-8226 leukemia it was 114%; in the assay with OVCAR-8 ovarian it was 105%; in the assay with OVCAR-5 ovarian, 101%; in the assay on OVCAR-4 ovarian it was 101%; in the assay with SK-OV-3 ovarian, 97%. Besides, the growth is 98.2% in the assay with IGROV1 ovarian; 110% in the assay on OVCAR-3 ovarian; 97.2% with HS 578T breast; 101% in the assay on NCI/ADR-RES ovarian; 95.4% with T-47D breast; 96.5% in the assay with BT-549 breast. The growth with MDA-MB-435 melanoma is 96.6%; in the assay on SW-620 colon it was 99.2%; in the assay on MCF7 breast, 96%; in the assay on HCT-116 colon it was 100%; in the assay with HCC-2998 colon, 108%; in the assay on KM12 colon it was 102%.

As for `CCSCC1CC(O)(c2ccccc2)C(c2ccccc2)C(c2ccc(F)cc2)O1` (centres undefined), the growth with SR leukemia is 1.33% (active); in the assay with RPMI-8226 leukemia, -16.1% (active); with OVCAR-8 ovarian, 1.93% (active); with OVCAR-5 ovarian, -2.48% (active); with OVCAR-4 ovarian it was -9.01% (active); with SK-OV-3 ovarian it was 6.98% (active). For the same molecule, the growth is 11.2% in the assay with IGROV1 ovarian; -62.9% (active) in the assay with OVCAR-3 ovarian; -35.3% (active) in the assay with HS 578T breast; -24.8% (active) with NCI/ADR-RES ovarian; -17.5% (active) in the assay on T-47D breast; -12.1% (active) in the assay with BT-549 breast. For the same molecule, the growth is -18.8% (active) in the assay with MDA-MB-435 melanoma; -25.8% (active) with SW-620 colon; 1.86% (active) with MCF7 breast; -31.2% (active) in the assay on HCT-116 colon; 2.23% (active) with HCC-2998 colon; -9.64% (active) with KM12 colon.

Regarding `CCN(CC)c1cc(C)c(Cc2c(OC)ccc3ccccc23)cc1C`, the growth in the assay with SR leukemia is 85.5%; with RPMI-8226 leukemia, 102%; in the assay on OVCAR-8 ovarian, 96.8%; in the assay with OVCAR-5 ovarian, 102%; in the assay on OVCAR-4 ovarian, 96.9%; with SK-OV-3 ovarian it was 83.4%. Besides, the growth with IGROV1 ovarian is 88.6%; with OVCAR-3 ovarian, 106%; in the assay on HS 578T breast it was 81%; with NCI/ADR-RES ovarian, 103%; in the assay on T-47D breast, 82.3%; with BT-549 breast, 105%. For the same molecule, the growth was 104% in the assay on MDA-MB-435 melanoma; 86.1% with SW-620 colon; 90.9% with MCF7 breast; 86.2% in the assay with HCT-116 colon; 100% in the assay on HCC-2998 colon; 98.1% in the assay on KM12 colon.

Consider `O=S(=O)(Nc1ccc2ccccc2c1)N1CCCCC1`, for which the growth was 38.1% in the assay on SR leukemia; 82.4% with RPMI-8226 leukemia; 68.2% with OVCAR-8 ovarian; 79.1% in the assay on OVCAR-5 ovarian; 85.1% with OVCAR-4 ovarian; 52% in the assay on SK-OV-3 ovarian. In addition, the growth with IGROV1 ovarian is 36.3%; with OVCAR-3 ovarian, 53.2%; in the assay with HS 578T breast, 47.5%; in the assay on NCI/ADR-RES ovarian, 6.41% (active); in the assay with T-47D breast it was 50.3%; with BT-549 breast, 47.3%. The growth in the assay with MDA-MB-435 melanoma was -0.27% (active); with SW-620 colon, 41%; in the assay with MCF7 breast it was 49%; with HCT-116 colon, 55%; in the assay with HCC-2998 colon it was 45.3%; in the assay on KM12 colon, 39.7%.

Consider `CC(=O)Nc1c(Br)cc2c(c1Br)Cc1cc(Br)ccc1-2`, for which the growth in the assay on SR leukemia was 54.4%; in the assay on RPMI-8226 leukemia it was 83%; with OVCAR-8 ovarian, 68.7%; in the assay with OVCAR-5 ovarian, 108%; in the assay with OVCAR-4 ovarian, 9.85% (active); with SK-OV-3 ovarian, 85.7%. Further, the growth with IGROV1 ovarian is 45%; with OVCAR-3 ovarian, 87%; with HS 578T breast, -7.93% (active); in the assay on NCI/ADR-RES ovarian it was 76.1%; with T-47D breast, 38.9%; with BT-549 breast it was 77.3%. In addition, the growth was 69.3% in the assay on MDA-MB-435 melanoma; 41.7% in the assay on SW-620 colon; 59.9% in the assay with MCF7 breast; 46.6% in the assay on HCT-116 colon; 102% in the assay with HCC-2998 colon; 59.6% in the assay on KM12 colon.

As for `CCCCCCCCCCCCNC(=O)N[C@H](C(=O)N[C@H]1/C=C/CCNC(=O)/C=C/[C@H](C)NC1=O)C(C)C`, the growth in the assay with SR leukemia was -22.7% (active); in the assay with RPMI-8226 leukemia, 41.1%; with OVCAR-8 ovarian it was 11.5%; in the assay on OVCAR-5 ovarian, -83.7% (active); in the assay on OVCAR-4 ovarian, 3.35% (active); in the assay on SK-OV-3 ovarian, -42.6% (active). Besides, the growth is -32.9% (active) with IGROV1 ovarian; -44.3% (active) in the assay with OVCAR-3 ovarian; 49.5% with HS 578T breast; 94.4% in the assay on NCI/ADR-RES ovarian; -41.9% (active) in the assay on T-47D breast; -87.2% (active) in the assay with BT-549 breast. In addition, the growth in the assay on MDA-MB-435 melanoma is -40.1% (active); in the assay with SW-620 colon it was -22.3% (active); with MCF7 breast, 14.1%; in the assay on HCT-116 colon it was -85.2% (active); in the assay on HCC-2998 colon it was -95.8% (active); in the assay on KM12 colon, -62.4% (active).

As for `N#Cc1ccc(-c2ccc(-c3cccs3)o2)cc1F`, the growth with SR leukemia is 85%; in the assay with RPMI-8226 leukemia, 70.7%; in the assay on OVCAR-8 ovarian, 64.2%; with OVCAR-5 ovarian it was 101%; with OVCAR-4 ovarian, 77.5%; in the assay on SK-OV-3 ovarian it was 52.1%. In addition, the growth in the assay with IGROV1 ovarian is 82.4%; in the assay on OVCAR-3 ovarian it was 80.5%; in the assay on HS 578T breast it was 51.2%; with NCI/ADR-RES ovarian, 72.1%; in the assay with T-47D breast it was 23.7%; with BT-549 breast, 78%. In addition, the growth is 94.8% with MDA-MB-435 melanoma; 98.5% in the assay on SW-620 colon; 26.4% with MCF7 breast; 64.5% in the assay on HCT-116 colon; 91.5% in the assay with HCC-2998 colon; 83.2% with KM12 colon.

As to `O=C(CSc1nc2c(n1Nc1ccccc1)-c1ccccc1SC2)Nc1nccs1`, the growth was 82.7% in the assay on SR leukemia; 90.7% with RPMI-8226 leukemia; 97.3% in the assay on OVCAR-8 ovarian; 103% with OVCAR-5 ovarian; 102% in the assay on OVCAR-4 ovarian; 109% in the assay on SK-OV-3 ovarian. For the same molecule, the growth with IGROV1 ovarian is 91.4%; with OVCAR-3 ovarian it was 98.6%; in the assay on HS 578T breast, 93.5%; in the assay on NCI/ADR-RES ovarian, 90.4%; with T-47D breast it was 97.6%; in the assay with BT-549 breast, 127%. The growth was 103% in the assay with MDA-MB-435 melanoma; 97.5% in the assay on SW-620 colon; 96.3% with MCF7 breast; 88.3% in the assay with HCT-116 colon; 99.7% in the assay with HCC-2998 colon; 102% in the assay on KM12 colon.
